“And” between values parts separate entries of the source, which are not always exact repeats. Equal values may be shown once. The source holds several records for some structures; these can differ, active in one and inactive in another. The source made the active and inactive calls. How the source made its calls: active means hit-call score of the fitted dose curve at least 0.9, where 1 is the maximum; inactive means score below 0.9.
Key:
[1] = read-out: Macrophage colony-stimulating factor (MCSF), CSF1 (gene 1435); assay: BSK_hDFCGF_MCSF: BioMAP Diversity Plus: hDFCGF Assay for Macrophage colony-stimulating factor (MCSF) Biomarker Activity (AID 2283060); details: primary human foreskin fibroblasts; actives raise or lower the signal
Outline: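 Human foreskin primary fibroblasts were treated with test chemical for 24 h, and M-CSF was then measured by ELISA. Data were fitted bidirectionally against DMSO as the negative control and activity baseline.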

[2] = read-out: TIMP metallopeptidase inhibitor 1 (TIMP1), TIMP1 (gene 7076); assay: BSK_hDFCGF_TIMP1: BioMAP Diversity Plus: hDFCGF Assay for TIMP metallopeptidase inhibitor 1 (TIMP1) Biomarker Activity (AID 2283062); details: primary human foreskin fibroblasts; actives raise or lower the signal
Outline: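 Primary human foreskin fibroblasts in the hDFCGF system were dosed with compound for 24 h, then TIMP-1 was measured by ELISA. Activity was fitted bidirectionally relative to DMSO control; parallel SRB staining assessed cytotoxicity.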

[3] = read-out: Monokine induced gamma interferon (MIG), CXCL9 (gene 4283); assay: BSK_hDFCGF_MIG: BioMAP Diversity Plus: hDFCGF Assay for Monokine induced gamma interferon (MIG) Biomarker Activity (AID 2283063); details: primary human foreskin fibroblasts; actives raise or lower the signal
Outline: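 ELISA read-out of MIG from primary human dermal fibroblasts 24 h post-dosing. Gain or loss of signal fitted bidirectionally, DMSO as baseline.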

[4] = read-out: Matrix Metallopeptidase 1 (MMP1), MMP1 (gene 4312); assay: BSK_hDFCGF_MMP1: BioMAP Diversity Plus: hDFCGF Assay for Matrix Metallopeptidase 1 (MMP1) Biomarker Activity (AID 2283064); details: primary human foreskin fibroblasts; actives raise or lower the signal
Outline: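 Primary human foreskin fibroblasts in the hDFCGF system were dosed with test chemical, and MMP1 was measured by ELISA 24 h later. Values come from bidirectional curve fitting against the DMSO baseline.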

[5] = read-out: Vascular cell adhesion molecule 1 (VCAM1), VCAM1 (gene 7412); assay: BSK_hDFCGF_VCAM1: BioMAP Diversity Plus: hDFCGF Assay for Vascular cell adhesion molecule 1 (VCAM1) Biomarker Activity (AID 2283065); details: primary human foreskin fibroblasts; actives raise or lower the signal;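 on AC50: VCAM-1 protein level quantified by ELISA after 24 h chemical exposure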
Outline: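 Primary human foreskin fibroblasts (hDFCGF system) were dosed with chemical and VCAM-1 was measured by ELISA 24 h later. Bidirectional curve fitting used DMSO as negative control and activity baseline.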

[6] = read-out: Plasminogen activator inhibitor-1 (PAI1), SERPINE1 (gene 5054); assay: BSK_hDFCGF_PAI1: BioMAP Diversity Plus: hDFCGF Assay for Plasminogen activator inhibitor-1 (PAI1) Biomarker Activity (AID 2283066); details: primary human foreskin fibroblasts; actives raise or lower the signal
Outline: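 Human foreskin fibroblast primary cells, 24 h chemical exposure; PAI-1 measured by ELISA. Bidirectional fitting relative to DMSO; parallel cultures stained with SRB for total protein to flag overt cytotoxicity.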

[7] = read-out: Intercellular Adhesion Molecule 1 (ICAM1), ICAM1 (gene 3383); assay: BSK_KF3CT_ICAM1: BioMAP Diversity Plus: KF3CT Assay for Intercellular Adhesion Molecule 1 (ICAM1) Biomarker Activity (AID 2283067); details: primary human keratinocytes with fibroblasts; actives raise or lower the signal
Outline: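 Human keratinocyte plus foreskin fibroblast primary co-culture was exposed to chemical for 24 h. ICAM-1 was then quantified by ELISA, and the data were fit bidirectionally against DMSO as the negative control and baseline.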

[8] = read-out: Interferon-gamma inducible Protein 10 (IP10), CXCL10 (gene 3627); assay: BSK_KF3CT_IP10: BioMAP Diversity Plus: KF3CT Assay for Interferon-gamma inducible Protein 10 (IP10) Biomarker Activity (AID 2283068); details: primary human keratinocytes with fibroblasts; actives raise or lower the signal
Outline: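 KF3CT co-culture (keratinocytes + foreskin fibroblasts), 24 h compound, IP-10 by ELISA; bidirectional fit vs DMSO baseline.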

[9] = BSK_KF3CT_SRB: Viability Assessment in the BioMAP Diversity Plus: KF3CT Assay (AID 2283069); details: primary human keratinocytes with fibroblasts
Outline: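 Human primary keratinocyte plus foreskin fibroblast co-culture exposed to chemicals for 24 h. Total protein measured by 0.1% sulforhodamine B staining after 10% TCA fixation, read at 560 nm; bidirectional fitting versus DMSO baseline.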

[10] = read-out: Interleukin-1 alpha (IL1a), IL1A (gene 3552); assay: BSK_KF3CT_IL1a: BioMAP Diversity Plus: KF3CT Assay for Interleukin-1 alpha (IL1a) Biomarker Activity (AID 2283070); details: primary human keratinocytes with fibroblasts; actives raise or lower the signal
Outline: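 Human keratinocyte plus foreskin fibroblast primary co-culture, sampled 24 h after chemical dosing. IL-1a measured by ELISA; responses fitted bidirectionally against DMSO baseline (negative control), so gain or loss of signal both count.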

[11] = read-out: TIMP metallopeptidase inhibitor 2 (TIMP2), TIMP2 (gene 7077); assay: BSK_KF3CT_TIMP2: BioMAP Diversity Plus: KF3CT Assay for TIMP metallopeptidase inhibitor 2 (TIMP2) Biomarker Activity (AID 2283071); details: primary human keratinocytes with fibroblasts; actives raise or lower the signal
Outline: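 Co-culture of human primary keratinocytes and foreskin fibroblasts, measured 24 h after chemical dosing. TIMP-2 quantified by ELISA and fitted in both directions relative to DMSO. Cytotoxicity checked in parallel cultures by SRB total-protein staining.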

[12] = read-out: C-C motif chemokine 2 (Homo sapiens) (UniProt P13500); assay: BSK_KF3CT_MCP1: BioMAP Diversity Plus: KF3CT Assay for Monocyte Chemoattractant Protein 1 (MCP1/CCL2) Biomarker Activity (AID 2283073); details: primary human keratinocytes with fibroblasts; actives raise or lower the signal
Outline: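 Human keratinocyte plus foreskin fibroblast primary co-culture exposed to chemical for 24 h. MCP-1 levels measured by ELISA. Bidirectional curve fitting relative to DMSO negative control as baseline.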

[13] = read-out: Matrix Metallopeptidase 9 (MMP9), MMP9 (gene 4318); assay: BSK_KF3CT_MMP9: BioMAP Diversity Plus: KF3CT Assay for Matrix Metallopeptidase 9 (MMP9) Biomarker Activity (AID 2283074); details: primary human keratinocytes with fibroblasts; actives raise or lower the signal;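 on AC50: MMP9 protein level quantified by ELISA in the co-culture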
Outline: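 Keratinocyte plus foreskin fibroblast human primary skin co-culture was dosed with chemical and MMP-9 was quantified by ELISA 24 h later. Bidirectional curve fitting used DMSO as negative control and activity baseline.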

[14] = read-out: urokinase plasminogen activator (uPA), PLAU (gene 5328); assay: BSK_KF3CT_uPA: BioMAP Diversity Plus: KF3CT Assay for urokinase plasminogen activator (uPA) Biomarker Activity (AID 2283075); details: primary human keratinocytes with fibroblasts; actives raise or lower the signal
Outline: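 Human keratinocyte plus foreskin fibroblast primary co-culture exposed to chemical for 24 h. uPA levels were quantified by ELISA, and activity was fitted bidirectionally against a DMSO negative-control baseline.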

CD40, CD40 (gene 958) = assay: BSK_LPS_CD40: BioMAP Diversity Plus: LPS Assay for CD40 Biomarker Activity (AID 2283076); details: primary human HUVEC with PBMC; actives raise or lower the signal
Outline: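 Primary human umbilical vein endothelial cells co-cultured with peripheral blood mononuclear cells, LPS-stimulated, were dosed with chemical and read 24 h later. CD40 levels were measured by ELISA and fitted bidirectionally against DMSO as negative control and baseline.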

[15] = read-out: E-selectin (Homo sapiens) (UniProt P16581); assay: BSK_LPS_Eselectin: BioMAP Diversity Plus: LPS Assay for Eselectin Biomarker Activity (AID 2283077); details: primary human HUVEC with PBMC; actives raise or lower the signal
Outline: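 Human umbilical vein endothelial cells co-cultured with peripheral blood mononuclear cells under LPS stimulation; E-selectin measured by ELISA 24 h after chemical dosing. Activity fitted bidirectionally against DMSO as negative control and baseline.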

[16] = read-out: Interleukin-8 (IL8), CXCL8 (gene 3576); assay: BSK_LPS_IL8: BioMAP Diversity Plus: LPS Assay for Interleukin-8 (IL8) Biomarker Activity (AID 2283078); details: primary human HUVEC with PBMC; actives raise or lower the signal
Outline: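 Human umbilical vein endothelial cells co-cultured with PBMC were stimulated with LPS; IL-8 levels were measured by ELISA 24 h after chemical dosing. Activity was fitted bidirectionally against DMSO as negative control and baseline.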

[17] = BSK_LPS_SRB: Viability Assessment in the BioMAP Diversity Plus: LPS Assay (AID 2283079); details: primary human HUVEC with PBMC;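 further: total protein by sulforhodamine B absorbance as a cytotoxicity measure; measured one day after compound addition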
Outline: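 Human umbilical vein endothelial cells co-cultured with PBMC (LPS system) were dosed for 24 h. Total protein was stained with 0.1% sulforhodamine B after 10% TCA fixation, read at 560 nm, and fitted bidirectionally against DMSO baseline.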

[18] = BSK_hDFCGF_SRB: Viability Assessment in the BioMAP Diversity Plus: hDFCGF Assay (AID 2283061); details: primary human foreskin fibroblasts;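 further: cells exposed to compound for 24 h before the read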
Outline: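 Human foreskin primary fibroblasts were treated with compound and assessed 24 h after dosing. Total protein was measured by sulforhodamine B staining (0.1% SRB after 10% TCA fixation, 560 nm read) as a cytotoxicity marker, with bidirectional fitting against DMSO baseline.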

[19] = read-out: Transforming growth factor beta 1 (TGFb1), TGFB1 (gene 7040); assay: BSK_KF3CT_TGFb1: BioMAP Diversity Plus: KF3CT Assay for Transforming growth factor beta 1 (TGFb1) Biomarker Activity (AID 2283072); details: primary human keratinocytes with fibroblasts; actives raise or lower the signal
Outline: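 Human keratinocyte/foreskin fibroblast co-culture; TGF-b1 measured by ELISA 24 h after dosing, fitted bidirectionally versus DMSO. Cytotoxicity checked in parallel cultures by total protein (SRB staining, 560 nm).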

Measured: AC50

E-selectin (Homo sapiens), sequence (P16581 whole entry, looked up): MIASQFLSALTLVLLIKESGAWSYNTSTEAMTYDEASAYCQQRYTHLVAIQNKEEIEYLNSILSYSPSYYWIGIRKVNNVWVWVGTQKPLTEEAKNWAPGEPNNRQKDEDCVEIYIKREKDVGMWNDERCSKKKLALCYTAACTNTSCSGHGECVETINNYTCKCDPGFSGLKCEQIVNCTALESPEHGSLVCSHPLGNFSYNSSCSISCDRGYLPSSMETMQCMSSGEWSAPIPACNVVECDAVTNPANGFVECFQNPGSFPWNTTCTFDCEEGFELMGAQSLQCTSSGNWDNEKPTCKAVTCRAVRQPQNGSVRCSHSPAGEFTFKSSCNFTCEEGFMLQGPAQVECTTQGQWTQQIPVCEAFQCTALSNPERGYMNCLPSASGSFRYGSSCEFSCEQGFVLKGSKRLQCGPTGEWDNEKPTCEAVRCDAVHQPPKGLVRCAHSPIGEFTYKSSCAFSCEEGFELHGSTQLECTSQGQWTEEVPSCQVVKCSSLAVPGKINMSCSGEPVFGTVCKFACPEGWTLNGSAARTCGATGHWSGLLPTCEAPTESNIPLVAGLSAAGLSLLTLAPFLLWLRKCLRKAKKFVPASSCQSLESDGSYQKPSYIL

FC(F)(F)C(F)(F)C(F)(F)C(F)(F)C(F)(F)C(F)(F)C(F)(F)CCI
inactive: [1] | [2] | [3] | [4] | [5] | [6] | [7] | [8] | [9] | [10] | [11] | [12] | [13] | [14] | CD40, CD40 (gene 958) | [15] | [16] | [17]
active: [1] 1.47 µM | [3] 3.33 µM | [12] 3.94 µM

O=C(O)C(F)(F)C(F)(F)C(F)(F)C(=O)O
active: [18] 1.81 µM and 19.7 µM
not listed: [10] | [11] | [19]
inactive: all other assays above

NC(=O)C(F)(F)C(F)(F)C(F)(F)C(F)(F)C(F)(F)C(F)(F)C(F)(F)F
not listed: [10] | [11] | [19]
inactive: all other assays above

Cc1cc(O)c(C(C)(C)C)cc1C(C)(C)C
active: [1] 5.42 µM | [18] 5.28 µM | [2] 4.03 µM | [3] 9.12 µM | [4] 6.54 µM | [5] 5.41 µM | [6] 4.51 µM | [7] 2.89 µM | [8] 3.63 µM | [9] 2.33 µM | [19] 3.85 µM | [12] 3.37 µM | [13] 5.96 µM | [14] 3.78 µM | CD40, CD40 (gene 958) 5.28 µM | [15] 6.95 µM | [16] 9.26 µM | [17] 7.74 µM

O=C1c2c(O)ccc(Nc3ccc(CCO)cc3)c2C(=O)c2c([N+](=O)[O-])ccc(O)c21
active: [1] 8.52 µM | [18] 20 µM | [2] 20 µM | [3] 29.5 µM | [5] 9.03 µM | [7] 15.2 µM | [8] 27 µM | [13] 20 µM | CD40, CD40 (gene 958) 8.34 µM | [15] 20 µM | [17] 3.97 µM
inactive: [4] | [6] | [9] | [19] | [12] | [14] | [16]

COC(F)(C(F)F)C(F)(F)F (stereo not given)
not listed: [19]
inactive: all other assays above

From PubChem BioAssay (EPA / NIEHS)
